In all, about 52,000 compounds went through this assay and about 1,700 (3.3%) were called active. The sample holds actives, similar compounds and a random draw of the others, so the mix is not that of the screen. No stated cut-off is given here; in the data, active means survival mostly below about 52% (no sharp cut-off); inactive means mostly above about 56%.

In this assay the test system is Wild type. Description: growth inhibition of S. aureus wild type versus tarO mutant, primary screen, teichoic acid synthesis inhibitors, RN4220, OD600 (AID 463173). As to conditions: S. aureus RN4220 wild type/DeltatarO growth, OD600, 18 h, active compounds read low, screened at 18.75 µg/mL (by protocol).
With `CCc1ccc(-n2c(=O)c3c(C)c(C(=O)N(C)C)sc3n(Cc3cccc(C)c3)c2=O)cc1`, the survival was 80% (inactive).

Regarding `O=C(c1ccccc1)n1nc(-c2ccccc2)nc1NCc1ccc(F)cc1`, the survival was -4% (active).

In the case of `Cc1ccc(C)c(N2CCN(CCCNC(=O)c3ccc4nc(N5CCC(C)CC5)sc4c3)CC2)c1`, the survival was 1% (active).

`CCOC(=O)c1sc(NC(=O)c2c(-c3ccccc3)c(-c3ccccc3)nn(C)c2=O)nc1C`: the survival was 71% (inactive).

`Cc1ccc2nc(N(CCCN(C)C)C(=O)c3ccco3)sc2c1`: the survival was 72% (inactive).

On to `CCCCn1c(CCCNC(=O)c2cccc(C)c2)nc2ccccc21`, for which the survival is 73% (inactive).

As to `COc1ccc(CNC(=O)c2cc(=O)[nH]c3ccc(S(=O)(=O)N4CCCC4)cc23)c(OC)c1`, the survival is 60% (inactive).

With `CCOC(=O)C1CCCN(C(=O)c2cc3c(Cl)nc4ccccc4c3s2)C1` (stereo not drawn), the survival was 41% (inactive).

Regarding `O=C1CCSC2(C(=O)N(Cc3ccc(F)cc3)c3ccccc32)N1c1cccc(F)c1` (stereo not drawn), the survival is 74% (inactive).

Regarding `Cc1nc2cc(C(=O)NCCC3=CCCCC3)ccc2n1-c1ccc(Br)cc1`, the survival is 75% (inactive).

As to `O=C(c1cc2ccc3cccnc3c2[nH]1)N1CCN(c2ccccc2)CC1`, the survival is 59% (inactive).

`COc1ccc(CNC(=O)CCc2c(C)nc3nc(CNC(=O)OC(C)(C)C)nn3c2C)cc1`: the survival is 77% (inactive).

In the case of `COc1ccc(CNS(=O)(=O)c2cnc(N)nc2)cc1`, the survival was -4% (active).

On to `COc1cc(NC(=O)CSc2ncc(S(=O)(=O)c3ccc(Br)cc3)c(=O)[nH]2)cc(OC)c1`, for which the survival was 84% (inactive).

As to `COc1ccccc1N1CCN(C(=O)c2cc(-c3ccccc3O)on2)CC1`, the survival is 66% (inactive).

As to `C=CCC(CC=C)(CNC(=O)C(=O)Nc1ccc(Br)cc1)c1ccc(OC)c(OC)c1`, the survival is 90% (inactive).

Take `FC(F)(F)Sc1ccc2noc(-c3ccccc3)c2c1`: the survival is 115% (inactive).

For the compound `Cc1ccc(C)c(CSc2nnc(C)n3c2cc2sccc23)c1`, the survival is 65% (inactive).

With `Cc1ccc(CCNC(=O)Cn2nc(-c3ccc(C)cc3)ccc2=O)cc1`, the survival was -3% (active).

Take `Cc1cccc(NC(=O)c2ccc(F)c(S(=O)(=O)N3CCN(c4ccc(F)cc4)CC3)c2)c1`: the survival is -3% (active).

Take `COC(=O)c1cc2oc(C)cc2n1Cc1cc(C)ccc1C`: the survival was -2% (active).

As to `CN(C)c1ccc(CNC(=O)c2ccc3nc(CCc4ccccc4)oc3c2)cc1`, the survival was 78% (inactive).

As for `CCOc1ccc(C(=O)Nc2ccc(-c3cc4ccccc4oc3=O)cc2)cc1Br`, the survival is 75% (inactive).

Take `Cc1ccc(-c2ccc(=O)n(CC(=O)NCCc3ccccc3)n2)cc1`: the survival is 65% (inactive).

Regarding `Cc1oc(-c2cccc(Cl)c2)nc1CN1CCC(C(=O)NC(C)C)CC1`, the survival is 92% (inactive).

Consider `O=C(O)c1ccc(NC(=O)c2ccc(Br)c(S(=O)(=O)N3CCCC3)c2)cc1`, for which the survival is 70% (inactive).

With `COc1ccc(-n2c(=O)c3ccccc3n(Cc3cccc(C)c3)c2=O)cc1`, the survival is 75% (inactive).

On to `CCOc1ccc(NC(=O)CN(c2ccc(Cl)cc2C)S(=O)(=O)c2ccccc2)cc1`, for which the survival is 77% (inactive).

In the case of `CCN(C(=O)C1CCC(CNS(=O)(=O)c2cccc3nsnc23)CC1)c1cccc(C)c1` (stereo not drawn), the survival was 86% (inactive).

For `Cc1ccc(OCC(=O)Nc2cccc(OCc3cc(=O)n4cccc(C)c4n3)c2)cc1C`, the survival was 124% (inactive).

As to `CCOC(=O)c1ccc(NC(=O)c2c(NCc3cc(OC)c(OC)cc3OC)sc3c2CCCC3)cc1`, the survival was 85% (inactive).

Take `CCOc1ccc(C(=O)c2cnc3ccc(Cl)cc3c2S(=O)(=O)c2ccc(C)cc2)cc1`: the survival is 86% (inactive).

For `CCC(C)NC(=O)CSc1nc2ccc(C(C)C)cc2cc1C#N` (stereo not drawn), the survival is 103% (inactive).

As to `O=C(c1ccccc1Cl)n1cc(Cl)cn1`, the survival is 100% (inactive).

Consider `O=c1nc2sc3ccccc3n2c(=O)n1-c1ccc(Cl)c(Cl)c1`, for which the survival was 27% (inactive).

On to `CC(C)OC(=O)CSc1nnc(-c2ccc(O)cc2)n1-c1ccccc1`, for which the survival was 116% (inactive).

Consider `O=C(c1noc2c1CCCCC2)N1CCN(c2ccc(Cl)cc2)CC1`, for which the survival is 73% (inactive).

Take `COc1ccc(CNC(=O)c2cc3sccc3n2Cc2ccc(C)cc2)cc1`: the survival is 91% (inactive).

Consider `CCOc1ccc(-c2cc3nc(C4CCN(C(=O)OC(C)(C)C)CC4)c(C(=O)Nc4c(C)cccc4C)cn3n2)cc1`, for which the survival was 86% (inactive).

For the compound `Clc1ccc(CCNC(c2nnc(-c3ccccc3)o2)c2ccccc2Cl)cc1` (stereo not drawn), the survival was 3% (active).

`Cc1ccc(N2CCN(C(=O)c3c(C)oc4nc(C)nc(N5CCCC5)c34)CC2)c(C)c1`: the survival is 81% (inactive).

For `COc1cc2ncc(C(=O)c3ccc(C)cc3)c(N3CCCCC3)c2cc1OC`, the survival is 2% (active).

Consider `CCc1ccc(Cn2c(CNS(=O)(=O)c3ccc(Cl)s3)nc3cccnc32)cc1`, for which the survival was 53% (inactive).

As for `COc1ccc(NC(=S)N(Cc2ccco2)Cc2cc3cc(C)c(C)cc3[nH]c2=O)cc1`, the survival was 103% (inactive).

`COC(=O)c1sccc1S(=O)(=O)N1CCN(c2cccc(C)c2C)CC1`: the survival is 67% (inactive).

In the case of `COc1ccccc1NC(=O)c1c(C)cc(C)nc1SCC(=O)Nc1ccc(C)c(C)c1`, the survival was 81% (inactive).

For the compound `CS(=O)(=O)N1CCC(N2CCN(Cc3ccc(F)cc3)C(=O)C2=O)CC1`, the survival was 81% (inactive).

For the compound `Cc1ccc(C(=O)c2oc3ccccc3c2NC(=O)c2nc(S(C)(=O)=O)ncc2Cl)cc1F`, the survival was 83% (inactive).

With `CCc1nc2c(cnn2-c2ccc(C)cc2)c(=O)n1-c1ccc(C)cc1`, the survival is 18% (active).

As for `Cc1ccc(Nc2cc(-c3ccccc3)nc(C)n2)cc1`, the survival is 37% (inactive).

Consider `Nn1cnnc1SCC(=O)N(C1CCCCC1)C1CCCCC1`, for which the survival was 107% (inactive).

For `N#Cc1cc[n+](CC(=O)c2cccs2)cc1`, the survival was 102% (inactive).

`Cc1cccc(CNC(=O)CCn2ccc3cc(S(=O)(=O)N4CCCC4)ccc32)c1`: the survival is 76% (inactive).

In the case of `COc1ccc(-c2nc3sc(CCNS(=O)(=O)c4ccccc4)c(C)n3n2)cc1`, the survival was 57% (inactive).

Consider `CCCCN(CCCNC(=O)CN1N=C(c2ccc(C)cc2)CCC1=O)c1ccccc1`, for which the survival is 101% (inactive).

`CCN(CC)CCN(C(=O)c1ccco1)c1nc2c(C)cccc2s1`: the survival is 98% (inactive).

On to `CCOc1ccccc1NC(=O)NC(CC)c1c(-n2cccc2)sc2c1CCN(C)C2` (stereo not drawn), for which the survival was 69% (inactive).

On to `Cc1ccc(C(=O)N2CCN(c3ccccc3)CC2)cc1`, for which the survival was 112% (inactive).

Take `COc1cccc(Cn2c(CNC(=O)C(C)C)nc3cccnc32)c1`: the survival is 80% (inactive).

As to `Cc1ccc(-c2c(CN3CCN(c4cccc(C)c4)C(C)C3)csc2C)cc1` (stereo not drawn), the survival is 90% (inactive).

With `COc1ccccc1-c1c(C)nn2c(-c3ccccc3)cc(-c3ccccc3)nc12`, the survival is 77% (inactive).

As to `CC(C(=O)Nc1ccc(OC(F)(F)F)cc1)N1Cc2ccccc2C1=O` (stereo not drawn), the survival was -3% (active).

Turning to `COc1ccc(NC(=O)COc2ccc(S(=O)(=O)NC3CCCCC3)cc2)cc1OC`, the survival is 74% (inactive).

With `O=S1(=O)c2ccccc2N(Cc2ccccc2)c2ccccc21`, the survival was 69% (inactive).

On to `Cc1ccc(CN2CCC(CNC(=O)Nc3ccccc3F)CC2)cc1`, for which the survival was 118% (inactive).

`Cc1ccccc1C(=O)Nc1cccc(-c2cn3cccnc3n2)c1`: the survival was 105% (inactive).

For `COc1ccc(CNC(=O)C(C(C)C)N2Cc3ccccc3C2=O)cc1` (stereo not drawn), the survival was -6% (active).

For the compound `O=C(NCCSc1c(-c2ccc(Br)cc2)[nH]c2ccccc12)c1ccc(S(=O)(=O)N2CCOCC2)cc1`, the survival was 84% (inactive).

Turning to `COc1ccc2sc(N(Cc3cccnc3)C(=O)c3ccco3)nc2c1`, the survival is -4% (active).

As to `Cc1ccccc1CNC(=O)C(=O)NCC(c1ccco1)S(=O)(=O)c1ccccc1` (stereo not drawn), the survival is 76% (inactive).

As for `CCOc1ccc(-n2c(=O)c3c(C)c(C)sc3n(Cc3ccccc3C)c2=O)cc1`, the survival is 89% (inactive).

For the compound `Cc1ccc(C)c(CSc2nnc3[nH]c(=O)cc(-c4ccccc4)n23)c1`, the survival is 86% (inactive).

With `CCOC(=O)N1CCC(NC(=O)c2cnn(-c3cccc(Cl)c3C)c2C2CCN(C(=O)OC(C)(C)C)CC2)CC1`, the survival is -3% (active).

For the compound `Cc1nc(SCC(=O)OC(C)(C)C)c2c3c(sc2n1)CCCC3`, the survival is 15% (active).

Consider `Cn1nc(C(=O)NCCc2ccc(Cl)cc2)c2c1-c1ccccc1SC2`, for which the survival was 82% (inactive).

Consider `CCSc1nsc(NC(=O)Nc2cccc(OC)c2)n1`, for which the survival is 95% (inactive).

As for `CCCCSc1nnc2c(n1)OC(c1ccc(Br)s1)Nc1ccccc1-2` (stereo not drawn), the survival was 9% (active).

On to `CCOc1cc(C(=O)N(Cc2nc(-c3ccc(C)cc3)no2)C(C)C)cc(OCC)c1OCC`, for which the survival is 15% (active).

As for `Cc1ccc(C(=O)CC2(O)C(=O)N(CCc3ccccc3)c3ccc(Br)cc32)cc1` (stereo not drawn), the survival is 24% (inactive).

Consider `CCc1ccc(NC(=O)CC2C(=O)N(c3ccc(Cl)cc3)C(=O)N2Cc2cccs2)cc1` (stereo not drawn), for which the survival was 47% (inactive).

Take `Cc1cccc(C(=O)NCCc2nc3ccccc3n2CCC(C)C)c1`: the survival was 116% (inactive).

In the case of `Cc1ccc(Cl)cc1N1CCN(CCCNC(=O)c2nnc(Cc3cccc(Cl)c3)o2)CC1`, the survival is 12% (active).

With `COc1ccc(CCNC(=O)c2ccc3c(c2)N(Cc2ccc(Cl)cc2)C(=O)c2ccccc2S3)cc1OC`, the survival was 55% (inactive).

Take `Cc1cccc(NC(=O)NCCn2c(=O)oc3ccc(C)cc32)c1`: the survival is 88% (inactive).

Take `CC(C)c1ccc(Nc2c(-c3ccccn3)nc3ccccn23)cc1`: the survival was -21% (active).

Regarding `CCc1ccc(CNc2ncnc3onc(-c4ccc(Cl)cc4)c23)cc1`, the survival was 48% (inactive).

Take `Cc1ccc(Nc2c(-c3ccccc3O)nc3ccc(Br)cn23)cc1`: the survival is 101% (inactive).

Take `Cc1ccc2nc(Cl)c3cc(C(=O)N4CCCCC4)sc3c2c1`: the survival is -2% (active).

Take `CCN(CC)C(=O)CSc1nnc(COc2ccc(Br)cc2)o1`: the survival is 102% (inactive).

In the case of `COc1ccc(-n2cc(-c3ccccc3)nc2SCC(=O)Nc2ccccc2)cc1Cl`, the survival is 71% (inactive).

As to `CCc1ccc(NC(=O)Cn2c(=O)ccc3cc(S(=O)(=O)N4CCCC4)ccc32)cc1`, the survival is 148% (inactive).

With `Cc1ccc(S(=O)(=O)c2cn(C)c3cc(N4CCCCC4)c(F)cc3c2=O)cc1`, the survival was 74% (inactive).

On to `CCCCOc1nnc(-c2ccc(OCC)cc2)c2ccccc12`, for which the survival is -1% (active).
